# In the library only some 10% were active in any assay of this set; here they are far more common.
# SW480 rerep = induces DNA re-replication in SW480 colon adenocarcinoma cells. Potency, µM (highest dose often 46.1 µM), for the others: at the highest dose re-replication activation, most hits filed as activators. 1.8% of 340,000 active. AID 624297. SW480 DNA re-replication, Hoechst DNA content imaging, 48 h; also: % of control where 0% means no effect; nearly all actives have a fitted effect of over 55% in size
#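 DNA re-replication was detected as more nuclei of elevated Hoechst intensity after 48 hr exposure to compound (23 nL pinned per well of 250 cells).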
# VP16 counter = Gal4-VP16 reporter inhibition counter-screen | Drosophila S2 Gal4-VP16 UAS-luciferase, luminescence, 20 h | Potency, µM (top dose mostly 53.6 µM), inactives show top-dose activity, negative = inhibition, usual class: inhibitors | 3.5% of 310,000 active;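 also: Gal4-VP16 expression switched on by copper sulfate through the metallothionein promoter; % is scaled to controls: 0 for no effect and ±100 for the full control effect; nearly all actives have a fitted effect of over 50% in size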
# RORgamma inh = ROR gamma (mouse) transcription inhibition | P51450 | Drosophila S2 Gal4-RORgamma UAS-luciferase reporter, 20 h | Potency, µM (titrated, usually from 53.6 µM), for inactives: at the highest dose activity change, negative = inhibition, most hits filed as inhibitors | 5.4% of 310,000 active | AID 2551; also: % is scaled to controls: 0 for no effect and ±100 for the full control effect; nearly all actives have a fitted effect of over 60% in size
# Target sequence (P51450 whole entry, looked up, the tested form may be a part): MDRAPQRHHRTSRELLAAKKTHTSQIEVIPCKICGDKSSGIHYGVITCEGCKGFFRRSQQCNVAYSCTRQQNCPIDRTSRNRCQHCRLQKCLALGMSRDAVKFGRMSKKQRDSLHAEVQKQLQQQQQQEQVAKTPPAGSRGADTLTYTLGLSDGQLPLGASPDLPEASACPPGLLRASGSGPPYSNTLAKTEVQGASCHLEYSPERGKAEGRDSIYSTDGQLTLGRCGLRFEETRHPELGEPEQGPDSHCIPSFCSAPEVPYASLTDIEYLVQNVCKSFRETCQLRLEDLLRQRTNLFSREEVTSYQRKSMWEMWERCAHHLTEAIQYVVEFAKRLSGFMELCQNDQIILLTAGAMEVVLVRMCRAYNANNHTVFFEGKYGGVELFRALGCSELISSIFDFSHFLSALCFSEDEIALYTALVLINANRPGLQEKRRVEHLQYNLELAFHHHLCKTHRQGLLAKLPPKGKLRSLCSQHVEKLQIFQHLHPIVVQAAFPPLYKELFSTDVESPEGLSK
#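 Stable Schneider cell line, Gal4 DNA-binding domain fused to ROR gamma, UAS-luciferase. Cmpd 1 hr RT → CuSO4 700 uM final → 20 hr RT → luciferase reagent 10 min → luminescence.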
# MCF10A rereplic = DNA re-replication induction in MCF 10a cells | 2.9% of 350,000 active | MCF 10A DNA re-replication, Hoechst nuclear intensity, 48 h | Potency, µM (top dose mostly 46.1 µM), inactives show at the highest dose activity, positive = re-replication, actives largely listed as activators; also: % of control where 0% means no effect; nearly all actives have a fitted effect of over 50% in size
# ELG1 DNA repair = inhibitors of ELG1-dependent DNA repair in HEK293T cells; HEK293T ELG1-luciferase reporter, luminescence, 16 h; DNA damage induced by 5-fluorouridine; Potency, µM (top dose mostly 46.1 µM), for inactives: at the highest dose activity change, negative = inhibition, usual class: inhibitors; 2.3% of 330,000 active; AID 504467; also: % is scaled to controls: 0 for no effect and ±100 for the full control effect; nearly all actives have a fitted effect of over 55% in size
#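 Overnight (16 hr) co-exposure of 2,000 cells/well to 5-fluorouridine and compound at 37 °C preceded detection. Luciferase was quantified via ONE-Glo luminescence; loss of signal denotes inhibition.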
# Active calls of the source: *; ? = inconclusive; nt = no result given; [ ] = dose if it differs, or a comment. Calls follow the shape of the dose curve; as a rule, active = well fitted curve in the direction sought with a large enough effect; inconclusive = small, poorly fitted or top-dose-only effect, or another doubt; inactive = no such curve, though single readings can be large; an effect the other way counts as inactive or inconclusive. Potency is read from the fitted curve at half-maximal effect.
SMILES,SW480 rerep,VP16 counter,RORgamma inh,MCF10A rereplic,ELG1 DNA repair
COC(=O)C1=C(N)Oc2cc(N(C)C)ccc2C1c1ccccc1OC (stereo unspecified),12µM*,-1%,-25%,9.2µM*,9%
C=CCC(C(=O)Oc1c(C(C)(C)C)cc(C)cc1C(C)(C)C)c1ccccc1 (stereo unspecified),-10%,nt,nt,?,17%
CCSS(=O)(=O)c1cccc2cccnc12,?,?,22µM*,?,14%
CCC(=O)NC(=S)Nc1cccc(NC(=O)c2ccccc2Cl)c1,0%,-25%,11µM*,-10%,-15%
O=C(COc1cccc(C(F)(F)F)c1)N1CCN(c2ccccc2O)CC1,-6%,7%[10 µM],?,29%,-4%
CC(=O)c1ccccc1NC(=O)CN1C(=O)CS/C1=C\c1nc(-c2ccc(C)cc2)cs1,3%,3%,-16%,4%,-8%
CCOC(=O)C1CCCN(C(=O)c2ccc3c(c2)N(C)C(=O)/C(=C/c2ccccc2Cl)S3)C1 (stereo unspecified),?,-12%,27%,?,15µM*
CC1CN(C(=S)NC(=O)c2cccc([N+](=O)[O-])c2)CC(C)O1 (stereo unspecified),-10%,1.3µM*,0.5µM*,2%,1%
CCOCCn1cnc2sc(C(=O)Nc3nc(C)c(C(=O)OCC)s3)c(C)c2c1=O,nt,-10%,4.5µM*,nt,13%
Cc1ccc(C(C)C)cc1NC(=O)Nc1ccc([N+](=O)[O-])cc1,-6%,13µM*,35µM*,?,?
COCCOC(=O)C1=C(C)NC(C)=C(C(=O)OC(C)C)C1c1cccc([N+](=O)[O-])c1 (stereo unspecified),9%,-2%,?,?,12µM*
CCCn1c(=O)c(C(=O)NNC(=O)c2ccccc2Cl)c(O)c2ccccc21,-18%,?,11µM*,?,-12%
COc1cccc(/C=N/NC(=O)c2nnn(-c3nonc3N)c2C(C)C)c1OCc1ccc(F)cc1,?,1%,-20%,21µM*,?
CCOc1ccc(/C=C/C(=O)c2cc(Br)ccc(=O)c2O)cc1,?,22µM*,?,9.2µM*,-1%
COc1ccc(S(=O)(=O)N2CCCCCC2)cc1NC(=O)c1ccccc1S(C)(=O)=O,-1%,nt,nt,0%,8%
CC(NC(=O)COc1ccccc1-c1ccccc1)c1ccccc1 (stereo unspecified),10%,-13%,-8%[10 µM],4.6µM*,-3%
CCOC(=O)/C(C#N)=C/c1c(N2CCN(c3cccc(Cl)c3)CC2)nc2c(C)cccn2c1=O,-5%,2%,1%,16%,-26%
O=C(N/C(=C/c1ccc(Cl)cc1)c1nc2ccccc2[nH]1)c1ccco1,-2%,4%,-1%,?,2%
CCOC(=O)c1c(C)[nH]c(C)c1C(=O)COC(=O)/C=C/c1ccc(OC)cc1,16µM*,nt,nt,8%,?
CC1CCCCN1C(=O)Cn1cnc2c1c(=O)n(C)c(=O)n2C (stereo unspecified),-3%,-2%,21%,-6%,-6%
Cc1ccc2cc(C)c3nnc(SCC(=O)Nc4nc5c(s4)CCCC5)n3c2c1C,?,-1%,42%,?,-23%
CCN(CC)CCNC(=O)CCc1c(C)nc2c(c(C)nn2-c2ccc(C)c(C)c2)c1C,15µM*,-13%,-4%,20%,?
C[C@H](CO)N1C[C@H](C)[C@@H](CN(C)S(=O)(=O)c2ccccc2)Oc2ccc(NS(=O)(=O)c3ccc(F)cc3)cc2C1=O,2%[9.22 µM],nt,nt,3%,?
CCCCNC(=S)N/N=C1\C(=O)c2cccc3cccc1c23,0%,?,?,12%,11%
CC(C)n1c(CNC(=O)c2ccccc2F)nnc1SCC(=O)c1ccc(F)cc1,-14%,nt,nt,-4%,nt
SMILES,SW480 rerep,VP16 counter,RORgamma inh,MCF10A rereplic,ELG1 DNA repair
CCC(=O)NNC(=S)NC(=O)c1ccc(C)cc1,9%,18µM*,3.2µM*,4%,7%
O=C(Nn1cc(C(=O)Nc2ccc(F)cc2F)c2ccccc2c1=O)c1cnccn1,38%,?,11µM*,?,?
ONc1cccnc1-n1nc(C(F)(F)F)cc1C(F)(F)F,nt,-5%[10 µM],11%,nt,0%
CC(c1ccccc1)C1C(C#N)=C(N)OC2=C1C(=O)CC(C)(C)C2 (stereo unspecified),-14%,4%,?,-2%,-23%
Nc1nc2n(n1)C(c1cccs1)CC(c1ccccc1)N2 (stereo unspecified),-1%[9.22 µM],-18%,13µM*,5%,22%
COc1cccc(-c2cc(=O)c3cc(O)ccc3o2)c1,nt,?,-36%,nt,nt
Cc1cccc(N2CCN(C(=O)CSCc3c(C)noc3C)CC2)c1C,14%,10µM*,?,11%,10%
COc1ccc2[nH]cc(CCNc3nc(-c4cccnc4)nc4ccccc34)c2c1,nt,-6%,21%,nt,nt
N=C(N1CCCc2ccccc21)N1CCCc2ccccc21,?,nt,nt,-7%,nt
CCC(C(=O)OCC(=O)NC(=O)NC(C)(C)C)c1ccccc1 (stereo unspecified),-24%,0%,-3%,?,-12%
Cc1ccc(S(=O)(=O)NCCC2=CCCCC2)cc1C(N)=O,?,7.9µM*,?,-2%,-14%
N=c1c(C(=O)NCC2CCCO2)cc2c(=O)n3ccccc3nc2n1Cc1ccccc1Cl (stereo unspecified),21µM*,-3%,-29%,3.3µM*,-27%
CN(C)c1ccc(N2C(=NC(=O)COc3ccccc3)SC3CS(=O)(=O)CC32)cc1 (stereo unspecified),20%,-15%,-7%,-1%,?
CCCC(=O)NC(=S)Nc1cccc(NC(=O)c2ccc(Cl)cc2Cl)c1,0%,?,10µM*,10%,?
COc1ccc(NC(=O)C(c2ccccc2)c2ccccc2)cn1,-2%,-3%,3%,-3%,-14%
CN(c1ccccc1)S(=O)(=O)c1cccc(C(=O)OCC(=O)Nc2ccc(C(N)=O)cc2)c1,-5%,nt,nt,1%,?
COc1ccc(CNc2cc(C)ccc2C)c(OC)c1OC,-3%,-11%[0.365 µM],-21%,0%,5%
CCOC(=O)/C=C/C(=O)Nc1nccs1,?,?,?,18µM*,0%
Cc1noc(C)c1CSc1ccccc1C(=O)N1CCN(c2ccccc2)CC1,-5%[9.22 µM],-1%,?,?,?
C=CCn1cc(C(=O)NCCCN(CC)CC)c(=O)c2cc(S(=O)(=O)N3CCC(C)CC3)ccc21,2%,4%,-13%,?,0%
O=[N+]([O-])c1ccc(C2Oc3ccccc3C3CC(c4ccccc4)=NN32)s1 (stereo unspecified),23µM*,?,11µM*,15µM*,?
CC(C)(C)OC(=O)NCc1ccc(CNC(=O)c2nc[nH]c2C(=O)N2CCN(C(=O)OC(C)(C)C)CC2)cc1,-1%,nt,nt,24%,12µM*
Cc1cccc(Nc2nc(N)c([N+](=O)[O-])c(NCc3ccccc3)n2)c1,?,-7%,15%,18µM*,?

# Assay outcomes deposited in PubChem by National Center for Advancing Translational Sciences (NCATS).
